Reference: the supplement of paper PMC3334620
The full ranking holds about 33,000 sequences; the median of “E-score (-0.5 to 0.5)” is about -0.036, and the highest 2% start at about 0.37. The sample holds the highest values, similar sequences and a random draw of the others, so the mix is not that of the screen.

Molecular target: T1, Yer064c (UniProt P40041)
T1 sequence: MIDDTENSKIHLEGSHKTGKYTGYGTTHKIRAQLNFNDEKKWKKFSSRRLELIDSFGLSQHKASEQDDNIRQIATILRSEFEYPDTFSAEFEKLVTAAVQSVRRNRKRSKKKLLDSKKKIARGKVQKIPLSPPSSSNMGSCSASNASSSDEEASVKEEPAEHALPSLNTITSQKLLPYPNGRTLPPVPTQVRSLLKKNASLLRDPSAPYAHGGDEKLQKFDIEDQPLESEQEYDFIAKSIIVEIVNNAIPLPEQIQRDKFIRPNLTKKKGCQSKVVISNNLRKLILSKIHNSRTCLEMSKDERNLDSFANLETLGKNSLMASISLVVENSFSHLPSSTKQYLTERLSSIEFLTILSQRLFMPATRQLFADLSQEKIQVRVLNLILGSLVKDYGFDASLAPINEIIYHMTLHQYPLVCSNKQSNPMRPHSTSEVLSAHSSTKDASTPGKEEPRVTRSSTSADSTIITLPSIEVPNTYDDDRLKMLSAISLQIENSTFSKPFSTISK
Test: PBM E-score (8-mer binding enrichment) (E-score (-0.5 to 0.5)); higher = stronger / more preferred TF binding
Conditions: protein concentration: 200 nM; construct: GST-full length
Outline: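 GST-tagged yeast TFs (full-length or DNA-binding domain) were made by PURExpress in vitro transcription/translation and applied at about 100-200 nM to universal all-10-mer Agilent arrays. The arrays were made double-stranded by primer extension, on fresh or once-stripped slides. Bound protein was detected with fluorescent anti-GST, and scans were normalised with masliner. Each ungapped eight-base word, pooled with its reverse complement, received an E-score (modified Wilcoxon-Mann-Whitney statistic) from the Universal PBM Analysis Suite.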

Sequence	PBM E-score
AAGGACGA	-0.0247
GAATAGTA	-0.0424
CGTCGCTC	-0.159
GGTGACGA	-0.0961
AGGAGCTC	-0.0695
ACATAGTA	0.0874
CACTACTC	0.112
CATCATAG	0.25
CTAGTCGA	0.214
CGTCAGGA	-0.0376
AAGAGTGG	-0.242
ACGCGAGC	-0.0659
AGGCGACG	-0.346
GCGACTTA	0.266
CCGACTCA	0.441
CGTCACGC	-0.184
TAGACTCA	0.413
AATCAGCC	0.355
CGTGAGCC	0.0694
TAGCTCCA	-0.0907
TCGGATCA	-0.0516
GACGTTCA	-0.12
ATCAGGAA	0.00077
ATGAGTCC	0.442
CCGAGGAC	-0.0294

Sequence	PBM E-score
CTGATTGC	0.274
AGCCGGCA	-0.176
GTGGGTTA	0.103
AATCAGTC	0.368
AATCAGTA	0.234
GGTAATGA	0.189
ACTCATTA	0.372
CCATCATA	-0.0232
AACTCCCC	0.0421
CAATAGTG	0.0438
ACCAACGA	-0.0117
ATGCACCC	-0.0692
TCGTAGCA	0.128
CCGCTTAC	0.026
CCTGACGA	0.115
GTGGTGGA	-0.14
ATAGTCAA	0.402
ACGACTGG	0.148
AGTCGCCG	0.36
GACTACAC	0.399
AAGTTCTG	0.0281
CCGTCCCG	-0.193
ACGATTGC	0.0745
GACAGTTA	-0.103
CCTGATTC	0.399

Sequence	PBM E-score
CGTCGTGA	0.0738
GGTCACTA	-0.234
AAGAGTCG	0.423
CGTTAGTA	0.0645
TAATTCAA	0.14
AGTCTTCA	0.408
AGCCCAAA	0.141
GGGATTAA	0.166
GGTAATTA	0.0662
GCGTCAAC	-0.156
AGTAATCG	0.186
CAATTGCG	-0.0914
GAAGATCC	-0.181
AATGTGTA	0.222
AAGAGTTG	0.0206
TACTCCAA	0.00552
GTTGACGA	0.126
CGATCACC	-0.0685
CACCGCAA	-0.0119
AGAGTCTA	0.158
TACATTGA	0.0284
ACTTTACT	0.159
CGAGACTC	0.369
CTCCGTGC	-0.156
GTAGCGAA	-0.0282

Sequence	PBM E-score
CCCCTACC	-0.124
CGAATCAA	0.272
ATGGGGCG	-0.111
CGGCGAGC	-0.108
AGTCAACT	0.424
CTTAACCA	0.197
ATGACCGC	-0.075
ATGGTGCC	-0.358
AAGTAGTC	0.415
ATCAGGGG	-0.00776
AACTACGC	0.0819
ACGCATCT	-0.0617
ATGAAAGG	-0.0528
GATCACGA	0.0675
CTCTGGTC	-0.00298
ACGACTAA	0.438
GGTCAGAA	-0.00031
AGTTTCTC	-0.105
ATGCTAGA	-0.0387
AACCAGTA	-0.0555
AACTATCC	-0.235
CGCAAGGA	-0.167
ACAATCAT	0.385
ATGATTGC	0.375
AACTAATC	0.15

Sequence	PBM E-score
TACTTATA	0.116
ATCATTTA	0.327
ACGGACCA	-0.125
CGTGATTC	0.418
CTAGAAAC	0.0516
AAGACTTC	0.241
ACTTGACG	-0.0474
ATACTCAG	0.214
ACGGAGTC	0.431
CAGTGAAA	0.0766
AAGGACTC	0.39
CATAACCA	0.071
CCTGACTC	0.481
GCGGCTAC	-0.0969
AGGAGTAA	0.177
CAGTCAAG	0.267
CTGGCCGC	-0.163
GGGACTAA	0.323
TACGACTA	0.415
AACTGAAC	-0.119
AGAGAGTC	0.409
GCTACGAA	-0.0422
AGACTAAA	0.398
CATGACTA	0.491
AATAGTCT	0.297

Sequence	PBM E-score
AGAGACTG	0.0785
ACTCATTC	0.394
GGAGACCA	-0.176
GCGATCCA	-0.145
CGAGCCGC	-0.00093
TACAGTCA	0.418
GAGCGCGC	-0.194
AGGACTCG	0.306
CTCCACCC	-0.099
GCGCGACA	-0.0346
AATGACTG	0.441
AGAAAATC	0.0604
ACTCGAAC	0.136
AGTCACTC	0.467
ACTCAGGG	0.311
CACTGTGG	-0.177
AGTCACGA	0.466
GTGTTGGA	-0.127
ATAGAACC	0.0363
CCTGAGGA	0.00765
AGTAGTCC	0.302
AATAGTCG	0.346
CTCGTAAC	0.0792
AGCTTTCA	-0.0821
CTGATTGA	0.305

Sequence	PBM E-score
ACAAGACT	0.37
AGACTATG	0.319
ACAACATC	-0.143
ACTGAGTA	0.28
CGGGAGAC	0.106
AAGGTACG	-0.094
GCGAGCCC	-0.21
CCGAGCAA	-0.287
GACGACTA	0.415
TCGTTCCA	-0.108
ACGTTGAG	0.0564
GGTTTACA	-0.0888
GAAATCAC	0.347
AAAGAGTA	0.0885
CTAAGTCA	0.449
ACAAGTCG	0.0706
GGTCACCA	0.036
AGTCAATA	0.383
ACGAAGGG	-0.192
CCTTACAG	-0.2
GACTAGGC	0.297
ATACTAAT	0.174
